# Most compounds without a hit are left out; they make up all but 19% or so of the library.
# HT1080NT lethal: kills 2HG-producing HT-1080-NT fibrosarcoma cells. Potency, µM (series often up to 46.1 µM), inactives show at the top dose activity, negative = less viability, usual class: cytotoxic. 360,000 tested, 1.6% active. HT-1080-NT fibrosarcoma viability, CellTiter-Glo ATP luminescence, 48 h;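 also: NT is the 2HG producing partner of a matched IDH1 knockdown line; potency is read from the fitted curve at half-maximal effect; 0% = DMSO-treated cells and -100% = media-only wells without cells; nearly all actives have a fitted effect of over 55% in size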
#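 HT-1080-NT; 750 cells/well; 5% FBS RPMI; 48 h compound, 37 degrees C; CellTiter-Glo luminescence; curve fitting and curve-class assignment.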
# TDP1 cell noCPT: qHTS for Inhibitors of human tyrosyl-DNA phosphodiesterase 1 (TDP1): qHTS in cells in absence of CPT. DT40 Tdp1-/- hTDP1 cells, no CPT, ATP luminescence, 48 h. 420,000 tested, 15% active. AID 686978, 2013. Potency, µM (doses to about 46.2 µM), without a hit: at the highest dose activity change, negative = growth inhibition, hits mostly inhibitors; also: potency is read from the fitted curve at half-maximal effect; nearly all actives have a fitted effect of over 55% in size
#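 Seeded 400 DT40-hTDP1 cells/well (vehicle DMSO, no 20 nM CPT); pinned compounds; ≥48 hr at 37 °C; CellTiter-Glo luminescence as viability measure.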
# DT40 TDP1 CPT: DT40-hTDP1 cell growth loss with CPT; Potency, µM (highest dose often 46.2 µM), for inactives: at the highest dose activity change, negative = growth inhibition, usual class: inhibitors; 420,000 tested, 12% active; chicken DT40 Tdp1-/-;hTDP1 cells + 20 nM CPT, ATP luminescence, 48 h; also: potency is read from the fitted curve at half-maximal effect; nearly all actives have a fitted effect of over 55% in size
#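 Chicken DT40 Tdp1-/- cells complemented with human TDP1, 400 cells/well, exposed to compounds plus 20 nM camptothecin for at least 48 h at 37 C; viability read as ATP content by CellTiter-Glo luminescence.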
# HT1080 IDH1KD tx: toxicity to HT-1080 IDH1 knockdown cells (counter line); HT-1080 IDH1 knockdown viability, ATP luminescence, 48 h; Potency, µM (highest dose often 46.1 µM), inactives show top-dose activity, negative = toxicity, usual class: cytotoxic; 360,000 tested, 2% active;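 also: potency is read from the fitted curve at half-maximal effect; 0% = DMSO wells and -100% = cell-free medium wells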
#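 Cytotoxicity counter-line: IDH1KD HT-1080, 48 h, CellTiter-Glo. Curves classed by r2, magnitude and activity.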
# IL-1B inflam inh: inflammasome signaling inhibition, IL-1 beta readout. THP-1 LPS/ATP IL-1B secretion, AlphaLISA, 16 h; active compounds read low. activity change, % at 57.5 µM. 360,000 tested, 4.7% active; in the data active = activity change below about -50%; inconclusive = mostly about -30% to -49%
#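 THP-1 cells pretreated 1 hr with compounds (up to 57.5 uM final), then stimulated with LPS (250 ng/mL final) plus ATP (1.25 mM final); secreted IL-1B measured by AlphaLISA after 16 hr, decreased signal indicating inhibition.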
# * hit, by the source's call; ? = inconclusive; nt = no result shown; [ ] = dose if it differs, or a comment. Unless noted, calls follow the shape of the dose curve; as a rule, active = well fitted curve in the direction sought with a large enough effect; inconclusive = small, poorly fitted or top-dose-only effect, or another doubt; inactive = no such curve, though single readings can be large; an effect the other way counts as inactive or inconclusive. Unless noted, % is scaled to controls: 0 for no effect and ±100 for the full control effect.
SMILES,HT1080NT lethal,TDP1 cell noCPT,DT40 TDP1 CPT,HT1080 IDH1KD tx,IL-1B inflam inh
CCc1ccc(-c2nc(CN3CCCC(C(=O)NCc4ccccc4Cl)C3)c(C)o2)cc1 (stereo unspecified),nt,4.6µM*,6.5µM*,nt,nt
CCN(CC)c1ccc(NC(=O)CN2C(=O)CC(C)(C)S(=O)(=O)c3ccccc32)c(C)c1,-28%,16µM*,15µM*,-1%,0
CC(C)NC(=O)Nc1cccc2c1O[C@H](CN(C)C(=O)NC1CCCCC1)[C@@H](C)CN([C@H](C)CO)C2=O,24%,-3%,-16%,1%,3
N#Cc1c(NC(=O)C2CC(c3c(F)cccc3Cl)=NO2)sc2c1CCC2 (stereo unspecified),2%,0.21µM*,?,9%,0
O=C(NC(c1ccccc1)c1cnccn1)C1CCN(CCOc2ccc(Cl)cc2Cl)CC1 (stereo unspecified),16µM*,18µM*,16µM*,?,?
CCc1nc2sc3c(c2c(=O)n1N)CC(C)(C)OC3,3%,-6%,5%,1%,?
CC(=O)N1CCN(C(=O)c2cccc(S(=O)(=O)N3CCN(c4ccc(F)cc4)CC3)c2)CC1,0%,-14%,-27%,-4%,8
Cc1ccccc1S(=O)(=O)Nc1ncnc2sccc12,-4%,-17%,-8%,-1%,10
COc1cccc(C(=O)Nc2nnc(-c3ccc(Cl)cc3)o2)c1,-14%,10µM*,10µM*,-26%,14
COc1ccccc1N1CCN(C(=O)C2CCCN(c3ncnc4c3nc3n4CCCCC3)C2)CC1 (stereo unspecified),-25%,16µM*,15µM*,-10%,31
CC(NCCC(Cc1ccccc1)c1ccco1)c1ccccc1 (stereo unspecified),-14%,?,?,-24%,-59*
COC(CNC(=O)CN1CCN(Cc2ccccc2F)C1=O)OC,6%,-6%,-5%,4%,8
CCOc1ccc(S(=O)(=O)N(CC(=O)NCC2CCCO2)c2ccc(F)cc2)cc1 (stereo unspecified),-1%,?,-19%,-1%,0
Cc1ccc(S(=O)(=O)N(CC2CO2)c2cccc([N+](=O)[O-])c2)cc1 (stereo unspecified),?,23µM*,12µM*,?,-14
CC(C)OC(=O)CSc1nc(Cc2cccs2)nc2ccccc12,-3%,?,-21%,-2%,2
COc1ccc(CCN(C)C(=O)CN2C(=O)NC3(CCCCC3C)C2=O)cc1OC (stereo unspecified),-1%,-16%,-14%,7%,-5
Cc1ccccc1-n1cc(CNC(=O)CCc2nnc(CCc3ccccc3)o2)cn1,1%,-16%,2%,23%,-7
COc1ccc(CN(C)C(=O)c2[nH]c(C)c(C(C)=O)c2C)cc1F,-8%,15µM*,?,-17%,61
CS(=O)(=O)c1cccc(-c2nnc(NC(=O)c3ccc4ncsc4c3)o2)c1,0%,-2%,-8%,11%,2
CCOC(=O)c1c(NC(=O)COC(=O)c2ccccc2NC)sc(C(=O)N(C)C)c1C,-28%,?,?,?,-79*
COc1ccc(NC2CCCN(C(=O)c3cccs3)C2)cc1 (stereo unspecified),3%,-9%,-20%,4%,-14
COc1ccc(C(=O)CC2(C(=O)O)CCCCC2)cc1,4%,-4%,-15%,-5%,27
COc1ccc(-c2nc(S(=O)(=O)c3ccccc3)c(NCCCN3CCOCC3)o2)cc1,4%,?,?,0%,-20
COc1ccccc1NC(=O)CN(c1ccc(C(C)C)cc1)S(=O)(=O)c1c(C)noc1C,nt,23µM*,18µM*,nt,nt
CC(=O)c1c(C)[nH]c(C(=O)OCC(=O)c2ccc(C)s2)c1C,1%,18µM*,23µM*,-1%,-8
SMILES,HT1080NT lethal,TDP1 cell noCPT,DT40 TDP1 CPT,HT1080 IDH1KD tx,IL-1B inflam inh
COc1cccc(CN(C)C(=O)c2cnn(-c3nccc(-c4ccc5c(c4)OCO5)n3)c2C)c1,nt,0%,1%[9.04 µM],nt,nt
CCCN1CCc2c(sc3nc(SCC)n(-c4ccccc4)c(=O)c23)C1,-19%,15µM*,?,-20%,-11
O=C(Nc1nncs1)c1ccc(F)c(S(=O)(=O)N2CCCCC2)c1,-8%,3%,-11%,-1%,28
Cc1ccc(O)c(N/C=C/C(=O)c2ccc(F)cc2)c1,?,?,?,?,-22
CCn1cc(CN2CCN(CCc3ccccc3)C(CCO)C2)c(C)n1 (stereo unspecified),4%,-1%,4%,-1%,4
CN(C)c1nc(OCCOC(=O)COc2ccc(Cl)cc2Cl)nc(N(C)C)n1,-2%,11%,-8%,8%,19
O=C(O)c1ccccc1NC(=O)C1CCN(S(=O)(=O)c2cccc3nsnc23)CC1,6%,16µM*,-20%,-2%,10
CCNc1nnc(SCC(=O)N2c3ccccc3NC(=O)CC2C)s1 (stereo unspecified),-3%,-12%,3%,-2%,18
COc1cccc(C(c2nnnn2C2CCCC2)N2CCN(C/C=C/c3ccccc3)CC2)c1OC (stereo unspecified),?,?,?,?,-16
COc1ccc(CN(C)C(=O)Cn2cnc3c(SC)nc(N)nc32)cc1OC,-2%,21µM*,15µM*,-7%,0
O=C1N=C(N2CCCC2)S/C1=C\C=C\c1ccccc1,0%,-28%,-3%,0%,3
Cn1c2ccccc2c2cc(/C=N/NC(=O)c3cc(O)ccc3O)ccc21,-25%,15µM*,12µM*,?,-73*
CCn1c(COc2ccc(Cl)cc2)nnc1SCc1ccc(C#N)cc1,-3%,?,-2%,-2%,?
O=C(NCc1ccccc1Cl)C1CCC(CNc2c(N3CCOCC3)c(=O)c2=O)CC1 (stereo unspecified),6%,-7%,-5%,4%,-5
C=C(C)C1CC=C(C)CC1 (stereo unspecified),nt,-1%,-11%,nt,nt
COc1ccccc1N(CC(O)CN1CCCCC1)S(=O)(=O)c1ccc(C)cc1 (stereo unspecified),-3%,-16%,10%,7%,0
COc1ccc(OCC(=O)Nc2cc(-c3nn4c(C)nnc4s3)ccc2C)cc1,1%,0%,-4%,8%,-1
COc1ccc(S(=O)(=O)NNC(=O)c2cc3c4ccccc4n(C)c3s2)cc1,-23%,4.1µM*,2.9µM*,?,41
C/C(=N\NC(=O)c1cc(Br)ccc1O)c1ccccn1,?,3.7µM*,3.3µM*,?,-81*
Cc1ccc(-c2nc3ccc(C)cn3c2Cc2ccccn2)cc1,-7%,18µM*,?,-8%,0
O=C(CCC(=O)c1ccc(F)cc1)OCc1nnc(-c2ccc([N+](=O)[O-])cc2)o1,1%,1%,-27%,3%,9
COc1ccc(C(=O)NC2CC2)cc1OC1CCN(Cc2ccc(NC(C)=O)cc2)CC1,-11%,19%,9%,1%,26
O=[N+]([O-])c1ccc(-c2csc(N3CCc4ccccc4C3)n2)cc1,2%,-1%,-12%,0%,25
Cn1c(=O)[nH]c(=O)c2c1nc(N1CCOCC1)n2CCCSc1ncccn1,6%,-12%,-24%,14%,7
